Structures are written as SMILES. Results filed as inconclusive are left out. Entries that show only a call come without a potency. Active and inactive are the calls of the source. Calls follow the shape of the dose curve; as a rule, active = well fitted cell-killing curve with a large enough effect in the repeat runs; inconclusive = weak or mixed curves, or effect the other way; inactive = no such curve, though single readings can be large or run the other way.

In PubChem BioAssay (Tox21) one finds Potency data, which are given here for 26 compounds.
Potency is read from the fitted curve at half-maximal effect.

This test can be described thus: qHTS assay for identifying genotoxic compounds that show differential cytotoxicity against isogenic chicken DT40 cell lines with known DNA damage response pathways - wild type cell line (AID 743012). Also: nearly all actives have a fitted effect of over 60% in size. To be noted: DT40 wild type chicken cells viability, CellTiter-Glo, 40 h; series mostly up to 68.4 µM. Put shortly:
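CellTiter-Glo luminescence readout of viability in wild type DT40 cells after 40 h compound exposure at 37 C/5% CO2; 300 cells/well; reagent incubated 30 min at room temperature before reading.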
On to `Cc1ncc(C[n+]2csc(CCO)c2C)c(N)n1`, for which the Potency entry was “inactive”.

Take `C=CCSSCC=C`: the Potency result is “inactive”.

On to `CCCCC(CC)COC(=O)c1c(Br)c(Br)c(Br)c(Br)c1C(=O)OCC(CC)CCCC` (stereo unspecified), for which the Potency result is “inactive”.

For `CCCC1CCCCN1` (stereo unspecified), the Potency result was “inactive”.

Regarding `CCOc1cccc(C2(N3CCN(c4ccccc4)CC3)CCC(C)CC2)c1` (stereo unspecified), the Potency result is “inactive”.

For `CCCC(C)(COC(N)=O)COC(=O)NC(C)C` (stereo unspecified), the Potency entry is “inactive”.

As to `C#C[C@]1(O)CC[C@H]2[C@@H]3CCC4=CC(=O)CCC4=C3C=C[C@@]21CC`, the Potency is 10.6 µM (active).

For `C=C(C)C(=O)OCCCCOC(=O)C(=C)C`, the Potency entry was “inactive”.

For `O=C(Cc1ccccc1)OCCc1ccccc1`, the Potency was 68.6 µM (active).

Take `FC(Cl)(Cl)C(F)(Cl)Cl`: the Potency result is “inactive”.

In the case of `CC(=O)NNc1ccccc1`, the Potency is 1.52 µM (active).

Regarding `CCN(C(C)=O)c1cccc(-c2ccnc3c(C#N)cnn23)c1`, the Potency entry is “inactive”.

`OCCCl`: the Potency entry is “inactive”.

On to `CCc1cnc(C2=NC(C)(C(C)C)C(=O)N2)c(C(=O)O)c1` (stereo unspecified), for which the Potency entry is “inactive”.

In the case of `O=C(CCl)CCl`, the Potency was 0.864 µM (active).

With `O=P(OCC(Br)CBr)(OCC(Br)CBr)OCC(Br)CBr` (stereo unspecified), the Potency is 41.1 µM (active).

With `SCc1ccccc1`, the Potency result is “inactive”.

As for `Clc1ccccc1`, the Potency result is “inactive”.

As for `CC(C)(C)NCC(O)c1cc(Cl)c(N)c(C(F)(F)F)c1` (stereo unspecified), the Potency entry is “inactive”.

On to `CCC[N+](CCC)(CCC)CCC`, for which the Potency entry is “inactive”.

Turning to `CNC(=O)Oc1cccc(N=CN(C)C)c1`, the Potency was 54.5 µM (active).

Take `O=C(O)c1cc(I)cc(I)c1I`: the Potency result is “inactive”.

As for `CCCCC#N`, the Potency entry is “inactive”.

Regarding `CC1(C)CC(=O)CC(C)(C)N1[O]`, the Potency entry was “inactive”.

`CCCCCCCCCCCCN(C)C`: the Potency result was “inactive”.

Regarding `CCCCCCCCP(=O)(O)O`, the Potency entry is “inactive”.
